High-throughput results as filed in PubChem BioAssay.
The list is not random: actives were taken first. Their share in the collection is about 4.5%.
PfHsp90 yeast 2: growth inhibition of PfHsp90-expressing yeast, primary screen, antimalarial PfHsp90 inhibitor project, S. cerevisiae, BacTiter-Glo luminescence, single point, set 2; BacTiter-Glo ATP, 48 h; yeast lacking PDR1 and PDR3 efflux regulators; inhibition, % at 9.4 µM; 0.32% of 310,000 active; AID 504621, 2011;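 active = every replicate shows inhibition above about 80%, whatever the replicate mean, limit read from the data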;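 note: 0% = DMSO neutral controls and 100% = 20 µM radicicol positive controls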
TIM10 inh: growth inhibitors of isogenic TIM10 control yeast, primary screen, counter-screen for tim10-1 yeast inhibitor project, luminescence, uHTS | S. cerevisiae TIM10 strain growth, BacTiter-Glo luminescence, 24 h | inhibition, % at 10 µM | 1.4% of 330,000 active;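 active = inhibition of 40% or more at the single tested concentration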;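 note: wild-type TIM10 isogenic control strain grown at permissive 25 °C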
tim23-1 inh: growth inhibitors of tim23-1 mutant yeast, primary screen, luminescence, uHTS; inhibition, % at 20 µM; S. cerevisiae tim23-1 growth, BacTiter-Glo luminescence, 24 h; 1.3% of 330,000 active;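 active = growth inhibition of the mutant yeast at or above 50%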;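 note: temperature-sensitive mutant grown at 25 °C; plate controls were DMSO-treated mutant yeast for no effect and medium wells lacking yeast for full effect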
tim10-1 inh: growth inhibitors of tim10-1 mutant yeast, primary screen, luminescence, uHTS; 2.2% of 330,000 active; inhibition, % at 20 µM; AID 463190, 2010; S. cerevisiae tim10-1 ts strain growth, BacTiter-Glo, 24 h;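 active = inhibition of at least 40%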;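 note: mutant grown at 25 °C; 0% = DMSO wells with yeast and 100% = wells holding no yeast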
NLRP3 yeast inh: NALP3 inflammasome inhibitors in reconstituted yeast, primary screen, luminescence, uHTS. AID 2825, 2010. Yeast reconstituted NLRP3/ASC/caspase-1, beta-gal luminescence, 24 h. 0.39% of 330,000 active. inhibition, % at 10 µM;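 active = inhibition of 50% or more; inactive = inhibition below 50%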;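 note: plate controls were induced DMSO wells for no effect and uninduced yeast grown without galactose for full effect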
SKKanGAS inh: S. pyogenes SKKanGAS growth inhibitors in kanamycin, primary screen, streptokinase expression inhibitor project, SKKanGAS strain, BacTiter-Glo luminescence; 6 h; inhibition, % at 7.5 µM; 1.3% of 300,000 active; AID 1662, 2009;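 active = mean replicate score, as percent of positive control median, at least 50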;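 note: strain carries kanamycin resistance gene driven by streptokinase promoter and grows in 40 µg/ml kanamycin; loss of luminescence reflects streptokinase promoter inhibition or plain growth inhibition; 0% = median of DMSO wells and 100% = positive control at its reference dose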
tim10-1 confirm: growth inhibitors of tim10-1 mutant yeast, confirmation, single concentration, luminescence, S. cerevisiae | 56% of 7,400 active | inhibition, % at 20 µM | S. cerevisiae tim10-1 ts strain growth, BacTiter-Glo, 24 h | shares compounds with tim10-1 inh | AID 463213, 2010;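 active = inhibition of yeast growth at or above a set limit in either of two repeat tests at 20 µM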;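 note: tim10-1 mutant grown at permissive 25 °C to find synthetic lethal compounds; 0% = DMSO yeast wells and 100% = medium wells without yeast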
* = called active by the depositor; . = no result shown.

SMILES	PfHsp90 yeast 2	TIM10 inh	tim23-1 inh	tim10-1 inh	NLRP3 yeast inh	SKKanGAS inh	tim10-1 confirm
CCCCC(=O)NC(=S)Nc1ccc(NC(=O)C(C)C)c(OC)c1	8	17	31	43*	-9	8	21
Cc1ccc(-c2nnc(NC(=O)CCS(=O)(=O)c3ccccc3)o2)c(C)c1	-52	-11	11	16	27	2	.
O=C(CN1C(=O)/C(=C\C=C\c2ccccc2)SC1=S)Nc1ccc(F)cc1	-21	14	7	40*	-1	10	23
Cc1ccc2c(c1)nnn2C1CCN(C(=O)NC23CC4CC(CC(C4)C2)C3)CC1	.	-11	3	11	0	-17	.
Brc1ccc(Oc2nnnn2-c2ccccc2)cc1	-12	10	48	44*	-3	1	35*
COC(=O)C1C(O)=C(C=Nc2ccc3ccccc3c2)C(=O)CC1(C)C (centres undefined)	6	-5	37	4	11	6	.
COc1cc(NC(=S)Nc2ccc(Br)cc2Cl)c(OC)cc1Cl	-11	36	21	39	18	2	.
CCCCCCC(=O)Nc1nc(C)c(-c2csc(Nc3ccc(Cl)cc3)n2)s1	-3	23	24	39	6	17	.
CSc1ccccc1OCc1cc(C(=O)N(C)Cc2cnccn2)no1	-15	3	11	16	11	0	.
Cc1ccc(CCN2CCN=C2Nc2ccccc2)cc1	-5	6	-3	-17	20	.	.
Cc1cc(C)c(C(=O)N2CCCC(CNC(=O)C3(c4ccc(Cl)cc4)CC3)C2)c(=O)[nH]1 (centres undefined)	-12	4	19	11	17	-4	.
CN(c1ccccc1)S(=O)(=O)c1ccc(NC(=O)c2nc(S(C)(=O)=O)ncc2Cl)cc1	-3	18	26	43*	1	-7	-1
Cc1ccc(-c2cc(=O)[nH][nH]2)c(C)c1	18	30	25	44*	-17	14	24
CCOc1ccc(NC(=O)C2=NN(c3ccccc3)C(=O)CC2)cc1S(=O)(=O)N1CCCCC1	-2	11	11	7	6	.	.
O=C(CSC1=NNC(c2ccccn2)S1)Nc1ccc(C(F)(F)F)cc1 (centres undefined)	2	22	20	24	16	48	.
CC(C)NC(=O)C(=O)Nc1ccc2c(c1)N(S(=O)(=O)c1cccs1)CCC2	11	26	35	43*	12	-10	21
COc1ccc(CCNC(=O)C/C(C)=N/NC(=O)C(c2ccccc2)c2ccccc2)cc1OC	3	12	14	13	-4	4	.
COC(=O)c1ccc2c(c1)C(C)(C)C(/C=C/c1ccc(OC)c(OC)c1OC)=[N+]2C	3	5	14	13	6	-3	.
O=C(Nc1ccc(F)cc1)c1cc(S(=O)(=O)N2CCCCC2)ccc1F	-6	8	17	42*	-4	0	9
Cc1nn(C(C)(C)C)c(OC(=O)c2ccc3c(c2)OCO3)c1S(=O)(=O)c1ccccc1	2	31	43	46*	28	-2	35*
CCCCc1ccc(/C=C2\C(=O)ON=C2c2ccccc2)s1	-12	18	21	40*	1	2	29
C=C(C)CNC(=S)N/N=C1\CCCCc2ccccc21	-27	35	40	55*	30	-7	41*
CCCc1nc2oc3c(NCC4CCCO4)ncnc3c2c2c1COC(C)(C)C2 (centres undefined)	-13	9	17	35	-4	1	.
O=C(CN1CCC(n2nnc3cc(F)ccc32)CC1)Nc1ccc2c(c1)CCC2	-19	14	17	47*	17	.	22
Cc1nc([N+](=O)[O-])cn1Cc1cccc2ccccc12	-4	5	18	12	8	-2	.
CC1CCCCC12NC(=O)N(CC(=O)NCc1ccco1)C2=O (centres undefined)	-18	-5	-13	-12	3	.	.
